This is part of a sample that, as a whole, favours compounds with a hit. Of some 83,000 tested, about 20% had one in any assay.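 Interpretation: 100, growth as untreated; towards 0, rising growth inhibition; 0, no net growth; 0 to -100, cell death. Compounds scoring below 10 were considered active.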 A number with no mark means an inactive call. Calls of active or inactive are those of the source.

The test system of the first assay is NCI/ADR-RES ovarian. Description: NCI-60 one-dose screen, 48 h (100 = growth as untreated, 0 = no growth, -100 = all killed). The settings on record: 10 µM unless noted.
As to `COC(=O)CCCNCCCn1ccc2cc(NCc3cccc(-c4ccccc4)c3C)ccc21`, the growth is 79.4%.

In the case of `C=C(C=O)[C@@H]1CC[C@]2(C(=O)O)CC[C@]3(C)C(CC[C@@H]4[C@@](C)(CCC#N)[C@H](C(=C)C=O)CC[C@]43C)[C@@H]12` (stereo partly specified), the growth is 5.79% (active).

Turning to `CC1(C)CC[C@]23CC[C@]4(C)[C@H](CC[C@@H]5[C@@]6(C)CC[C@H](NCO)C(C)(C)[C@@H]6CC[C@]54C)[C@H]2[C@H]1OC3`, the growth is 82.6%.

`O=C1/C(=C/C=C/c2ccco2)SC(=S)N1Cc1ccccc1`: the growth was 99.8%.

As to `COc1ccc(/C=N/NC(=O)c2c(N)nn(C)c2Nc2ccccc2)cc1Oc1ccccc1`, the growth was 92.6%.

Turning to `Cc1[nH]c(C(=O)Nc2ccc(S(=O)(=O)N3CCCCC3)cc2OCCOCCOCCOCCOCCOCCOCCOCCOCCOc2cc(S(=O)(=O)N3CCCCC3)ccc2NC(=O)c2[nH]c(C)c3c2CCCCC3=O)c2c1C(=O)CCCC2`, the growth is 85.3%.

Regarding `COc1ccc(C(=NNS(=O)(=O)c2ccc(C)cc2)c2ccccc2)cc1OC`, the growth was 96.8%.

As for `CNC(=O)c1cc(Oc2ccc3c(c2)sc2nc(-c4ccc(N(C)C)cc4)cn23)ccn1`, the growth was 0.629% (active).

`CN1CCN(Cc2ccc(/C=N/Nc3ccnc4cc(Cl)ccc34)cc2)CC1`: the growth was 87%.

As for `O=C1Nc2ccccc2/C1=N\c1nnc(-c2ccccc2)o1`, the growth was 95.6%.

Turning to `COc1ccc2c(c1)C=CC1(O2)Oc2ccc(OC)cc2C=C1C` (stereo unspecified), the growth was 9.17% (active).

As to `Cn1cc(-c2nn3cc(-c4ccncc4)nc3s2)c2cc(Br)ccc21`, the growth is 42.8%.

Turning to `C#Cc1nc(/C=C/CCCCCCC(=O)NO)cs1`, the growth was 24.9%.

For `CC[C@]12CC(C(=O)OC)=C3Nc4ccccc4[C@@]34CCN(C14)[C@@H]1c3cc4c(cc3O[C@@H]1[C@H]2O)NC1=C(C(=O)OC)C[C@@]2(CC)C3N(CC[C@@]143)C[C@H]1O[C@H]12` (stereo partly specified), the growth was 1.07% (active).

Consider `O=C(CCCCCCN1CC(=O)N2[C@@H](C3CC3)c3[nH]c4ccccc4c3C[C@H]2C1=O)NO`, for which the growth was 75.7%.

The subject of the next assay is T-47D breast. Described as above. The settings on record: 10 µM unless noted.
`Nc1cc(C(=O)N/N=C\c2ccc(OC(F)F)c(OC3CCCC3)c2)nn1CC(O)c1ccccc1` (stereo unspecified): the growth was 83.6%.

For `Clc1ccc2[nH]cc(-c3nn4cc(-c5ccncc5)nc4s3)c2c1`, the growth is 6.38% (active).

Take `CN1CC[C@@H]2[C@@]3(C)CC[C@H](O)C(C)(C)[C@@H]3CC[C@@]2(C)[C@]2(C)CC[C@@]3(CO)CCC(C)(C)C[C@@H]3C12` (stereo partly specified): the growth was 79.8%.

Regarding `Brc1cc(-c2cc(-c3ccc4c(c3)OCCO4)[nH]n2)cs1`, the growth is 38.5%.

As to `NS(=O)(=O)c1ccc(Nc2nc(Nc3ccccc3)nc(N3N=C(c4ccc(Cl)cc4)CC3c3ccc(Cl)cc3)n2)cc1` (stereo unspecified), the growth was 51.3%.

As for `O=C(N/N=C\c1ccc([N+](=O)[O-])cc1)c1ccc2nc(-c3ccc(Br)cc3)[nH]c2c1`, the growth is 9.87% (active).

`O=C(/C=C/c1cccc(C(F)(F)F)c1)Nc1cccc(C(F)(F)F)c1`: the growth was -6.89% (active).

As for `Brc1cccc(-c2cc(-c3ccc4c(c3)OC=CO4)[nH]n2)c1`, the growth was 44.3%.

As for `CCc1cc2c(cc1Cl)nc1c(=O)[nH]c(=O)nc-1n2CCOCC(C)C`, the growth is 75.2%.

On to `CCCCSC1=C(Cl)CN(c2ccccc2)C1=O`, for which the growth is 85%.

In the case of `Brc1ccc(-c2cc(-c3ccc4c(c3)OC=CO4)n[nH]2)s1`, the growth is 48.5%.

Turning to `O=c1c2cc(-c3ccc(F)cc3F)ccc2n(Nc2ccccc2)c(=O)n1-c1cccc(C(F)(F)F)c1`, the growth is 8.44% (active).

`CN1CCN(CCCCCC(=O)Nc2nc(-c3cccc(NS(=O)(=O)c4cccc5c(N(C)C)cccc45)c3)cs2)CC1`: the growth is 72.3%.

In the case of `CCCCc1nc2c(N)nc3ccccc3c2n1Cc1cccc(CN)c1`, the growth is 74%.

As to `CCCCCCCCCCCC(=O)NC(C)(C)C(=O)N1CCCC1C(=O)NC(C)(C)C(=O)NC(C)(C)C(=O)N1CCCC1C(=O)NC(C)(C)C(=O)NC(C)(C)C(=O)N1CCCC1C(=O)NC(C)C(=O)NCCC(=O)NC(C)C(=O)NC(C)(C)C(=O)NC(C)(C)C(=O)NC(C)(C)C(=O)NCCC(=O)NC(C)(C)C(=O)NC(C)(C)C(=O)NC(C)(C)C(=O)NC(C)C(=O)NCCC(=O)O` (stereo unspecified), the growth was -64.3% (active).

On to `NS(=O)(=O)c1ccc(Nc2nc(N/N=C/c3ccc4c(c3)OCO4)nc(Nc3ccccc3)n2)cc1`, for which the growth was 54.7%.

The values above are taken from PubChem BioAssay (NCI).
